The record followed here is PubChem BioAssay AID431 (Sanford-Burnham Center for Chemical Genomics, 2006).

The whole screen tested about 63,000 compounds, of which about 1,100 (1.7%) were called active.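 How the source made its calls: active means compounds whose percent cytotoxicity in the single-dose primary screen, scaled between solvent and toxic-drug controls, exceeds 50; inactive means the rest.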 The sample as a whole holds a higher share of actives than the screen did. Potency and affinity values are given separately.

The nature of the experiment: viability loss of HPDE-C7K cells – cell-based, fluorescence, HTS, primary screen (AID 431).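 Further: 0% = DMSO solvent wells and 100% = doxorubicin-treated wells.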 As to conditions: HPDE-C7K KRASV12 cells, Alamar Blue viability, 48 h; at 10 µM; hits give high values. A general note: The colour change of resazurin is a common sign of viable cells or microbes.
Take `Cc1onc(-c2ccccc2)c1C(=O)NCc1ccco1`: the cytotoxicity is 9% (inactive).

Regarding `CC1(C)Cc2ccccc2-c2nnc(SCC(=O)Nc3ccc4c(c3)OCO4)n21`, the cytotoxicity is 4.9% (inactive).

Turning to `COc1ccccc1-c1cc(C(F)(F)F)nc(S(=O)(=O)CCCC(=O)N2CCCCC2C)n1` (centres undefined), the cytotoxicity is 50.1% (active).

Regarding `c1cncc(C2Nc3ccccc3-c3nc4ccccc4n32)c1` (centres undefined), the cytotoxicity is 3.3% (inactive).

As for `Cc1nnc(SCC(=O)NCc2cccs2)n1-c1ccccc1`, the cytotoxicity was -5.1% (inactive).

Turning to `COC(=O)c1cc(NC(=O)C2CC=CCC2C(=O)O)cc(C(=O)OC)c1` (centres undefined), the cytotoxicity is -9.5% (inactive).

With `O=S(=O)(Nc1ccc2c(c1)OCCO2)c1cccc2cccnc12`, the cytotoxicity was 4.7% (inactive).

On to `N#CC1=C(N)SC(N)=C(C#N)C1c1ccnc2ccccc12`, for which the cytotoxicity is -13.5% (inactive).

As for `COc1ccccc1N1CCN(C(=O)c2ccc(NC(C)=O)cc2)CC1`, the cytotoxicity was -1.4% (inactive).

In the case of `CNc1nc(C)c(C(=O)OCc2ccccc2)s1`, the cytotoxicity was -0.8% (inactive).

Turning to `C=C(C)COc1ccc(-c2nc(N)ncc2-c2ccc(OC)cc2)c(O)c1`, the cytotoxicity is 120% (active).

In the case of `COc1cc(CN2CCSCC2)cc(OC)c1OC`, the cytotoxicity is -7.4% (inactive).

Take `O=C(O)CCc1cc(I)c(Oc2ccc(O)c(I)c2)c(I)c1`: the cytotoxicity is 81.2% (active).

In the case of `COc1ccc(OC)c(NS(=O)(=O)c2ccc3c(c2)CCC(=O)N3)c1`, the cytotoxicity is 3.2% (inactive).

On to `COc1ccccc1NC(=O)N(Cc1ccco1)Cc1cc2cc(C)cc(C)c2[nH]c1=O`, for which the cytotoxicity was 74.7% (active).

As for `CN1C(=O)CC(N2CCN(CC(=O)N3CCCC3)CC2)C1=O` (centres undefined), the cytotoxicity is -1.8% (inactive).

As to `Cc1cc2cc(CNC(=O)c3ccc4c(c3)OCO4)ccc2[nH]1`, the cytotoxicity was 15.6% (inactive).

In the case of `COc1cccc(-c2nc(NCCN3CCOCC3)c3ccccc3n2)c1O`, the cytotoxicity is 53.1% (active).

Take `Cn1c(NCc2ccccc2)nc2c1c(=O)n(Cc1ccccc1)c(=O)n2C`: the cytotoxicity is -0.5% (inactive).

On to `Cc1cc(C(=O)CN2C(=O)NC(C)(c3cccc(Br)c3)C2=O)c(C)n1Cc1ccco1` (centres undefined), for which the cytotoxicity was 17% (inactive).

Take `O=C(c1cc(-c2ccccn2)nc2c(Cl)cccc12)N1CCN(C(=O)C2CCCO2)CC1` (centres undefined): the cytotoxicity is 0.1% (inactive).

For `CC1CC(C)CN(C(=O)Cn2c(=O)n(CCCCC(=O)NC3CCCC3)c(=O)c3ccccc32)C1` (centres undefined), the cytotoxicity is -3.9% (inactive).

Turning to `CCC(=O)Nc1ccc(C(=O)n2nc(C)cc2C)cc1`, the cytotoxicity is 10.7% (inactive).

In the case of `CCOC(=O)C1CCCN(Cc2ccccc2F)C1` (centres undefined), the cytotoxicity is 4.8% (inactive).

With `N#CCCS(=O)(=O)c1nnnn1-c1ccccc1`, the cytotoxicity was 67.8% (active).

For the molecule `Cc1csc2ncc(C(=O)NCc3ccccn3)c(=O)n12`, the cytotoxicity is -11.8% (inactive).

With `COc1ccc(-c2[nH]ncc2-c2cnn(-c3ccccc3)c2)c(O)c1`, the cytotoxicity was 2.7% (inactive).

With `COCc1cc(CN2CCCC2)c(O)c2ncccc12`, the cytotoxicity was -4.6% (inactive).

`CCOc1cc(C(=O)N2CCOCC2)ccc1OCc1ccccc1`: the cytotoxicity is -7.3% (inactive).

Turning to `CCn1c(=O)c(C(=O)Nc2cccnc2)c(O)c2ccccc21`, the cytotoxicity is 11.7% (inactive).

In the case of `Cc1ccc2nc(SCC(=O)O)nc(C)c2c1`, the cytotoxicity was -14.7% (inactive).

Regarding `CC1CC(c2ccccc2)n2nc(NC(=O)CCc3ccccc3)nc2N1` (centres undefined), the cytotoxicity is 3.9% (inactive).

Regarding `c1ccc2c(c1)oc1c(NCCN3CCOCC3)ncnc12`, the cytotoxicity was -2.7% (inactive).

Take `COc1ccc(-c2c3c(=O)n(C)c(=O)n(C)c3cn2Cc2ccccn2)cc1`: the cytotoxicity is 7% (inactive).

`CCc1nc(OCCN(C)C)c2oc3ccccc3c2n1`: the cytotoxicity is -2.7% (inactive).

Take `N#Cc1cc(C(=O)c2cc(Br)ccc2O)cn(C2CC2)c1=O`: the cytotoxicity was 10.6% (inactive).

On to `COC(=O)c1ccc(C)c(NS(=O)(=O)c2ccc3c(c2)OCCO3)c1`, for which the cytotoxicity was 59.3% (active).

Regarding `CCOC(=O)c1c(CN2CCCCC2)n(C)c2cc(Br)c(OC)cc12`, the cytotoxicity was 16.9% (inactive).

Take `Cn1nnnc1SCCNCc1cccc2ccccc12`: the cytotoxicity is -3% (inactive).

As to `Cc1cc(-c2ccccc2)nc(N2CCN(c3ccccn3)CC2)n1`, the cytotoxicity was 5.4% (inactive).

In the case of `O=C(O)c1cccc(Nc2nc(N3CCOCC3)nc(N3CCOCC3)n2)c1`, the cytotoxicity is 1.7% (inactive).

In the case of `Cc1cccc(OCC(=O)Nc2cc(C)ccc2O)c1`, the cytotoxicity was -1.5% (inactive).

Consider `O=C(CSc1ncn(-c2ccccc2)n1)Nc1nc2ccccc2s1`, for which the cytotoxicity is -3.6% (inactive).

On to `CCCC(=O)n1nc(-c2ccco2)nc1SCc1ccccc1`, for which the cytotoxicity was 2.3% (inactive).

For `CC(C)C(=O)N1CCc2cc(-c3csc(N)n3)ccc21`, the cytotoxicity is -1% (inactive).

Turning to `COc1cc(C(=S)N2CCCCC2)ccc1OCC(=O)N1CCCC1`, the cytotoxicity is -1.9% (inactive).

Take `c1ccc(-c2csc(Nc3cccnc3)n2)nc1`: the cytotoxicity was 4.5% (inactive).

For the molecule `CC1CCc2nc(NC(=O)c3ccco3)sc2C1` (centres undefined), the cytotoxicity was -5.4% (inactive).

On to `Cc1csc(NC(=O)CSc2nc(C)cs2)n1`, for which the cytotoxicity was 6.5% (inactive).

Regarding `CN(C)c1cccc(C(=O)Nc2cccc(F)c2)c1`, the cytotoxicity was 2.1% (inactive).

In the case of `COc1cc(C2C(C(=O)c3cccs3)=C(O)C(=O)N2c2cc(C)on2)ccc1O` (centres undefined), the cytotoxicity is 14.5% (inactive).

With `O=C(O)COc1ccc(C(=O)Cc2ccc3c(c2)OCCCO3)c(O)c1`, the cytotoxicity is -4.8% (inactive).

In the case of `Cc1ccc2oc(=O)c3cc(C(=O)N4CCN(C(=O)c5ccco5)CC4)sc3c2c1`, the cytotoxicity is 11% (inactive).

For `O=C(CN1C(=O)COc2ccccc21)c1ccc(Cl)cc1`, the cytotoxicity was -0.2% (inactive).

As for `Cc1ccc(-c2cc(-c3ccc(Cl)cc3)c(C#N)c(N)n2)o1`, the cytotoxicity is 74.2% (active).

Turning to `Nc1ncnc2c1ncn2[C@@H]1O[C@H](CO)[C@@H](O)[C@H]1O`, the cytotoxicity was -17.3% (inactive).

Regarding `CC1CCCN(S(=O)(=O)c2ccc(C(=O)Nc3nnc(-c4ccccc4Cl)o3)cc2)C1` (centres undefined), the cytotoxicity is 63.8% (active).

Regarding `Cc1cccc(NC(=O)c2cnc3sccn3c2=O)c1C`, the cytotoxicity is 0.5% (inactive).

Consider `Cc1cc2nc(C(F)(F)F)[nH]c(=O)n2n1`, for which the cytotoxicity is 2.8% (inactive).

As to `CCOCCSC1=C(C#N)C(c2cccs2)C(C(C)=O)=C(C)N1` (centres undefined), the cytotoxicity was 4.7% (inactive).

`COC(=O)C(C(=O)OC)=C(/C=C/N(C)C)N(C)C`: the cytotoxicity was 0.2% (inactive).

For the molecule `C/C(=C\C(=O)c1ccc(C)cc1)Nc1cccc(O)c1`, the cytotoxicity was -15.4% (inactive).

For `COC(=O)CSc1nnc(CCc2nc3ccccc3[nH]2)n1C`, the cytotoxicity was -3.8% (inactive).

As to `COc1cccc(Oc2nnnn2-c2ccccc2)c1`, the cytotoxicity is -16.1% (inactive).
